# Data published in PubChem BioAssay AID602248 (The Scripps Research Institute Molecular Screening Center, 2012).
# Out of some 360,000 compounds screened, about 1,700 (0.47%) were called active. This is one part of a sample in which actives are shown more often than they occur. Rule as the data show it: active = activation above about 15%; inactive = the rest.
# Experiment: counter-screen for M1 agonists: effect in parental CHO-K1 cells (AID 602248);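 also: untransfected CHO-K1 host cells lacking M1 receptor as counterscreen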
# Conditions: Fluo-8 calcium fluorescence, at 3 µM, active compounds read high, scaled to maximal ATP response, vehicle zero
row,Compound,activation
1,CC(=O)N1CCCc2cc(S(=O)(=O)N3CCCC(C(=O)N4CCN(c5cccc(Cl)c5)CC4)C3)ccc21 (stereo unspecified),19.9% (active)
2,Cc1cccc(C(=O)N2CCc3c([nH]c4ccccc34)C2CC(C)C)n1 (stereo unspecified),16.4% (active)
3,Cc1ccc(S(=O)(=O)N(C)C)cc1NC(=O)COC(=O)C1COc2ccccc2O1 (stereo unspecified),1.48% (inactive)
4,CN1C(C)(C)CC(NC(=O)CCC(=O)NC2CC(C)(C)N(C)C(C)(C)C2)CC1(C)C,0.35% (inactive)
5,Cn1c(N)cc(=O)n(C)c1=S,-0.09% (inactive)
6,Cc1ccc2c(CN3CCN(S(=O)(=O)c4ccccc4C(F)(F)F)CC3)cc(=O)oc2c1,6.94% (inactive)
7,CN(c1ccc(OCC(=O)NC2=NCCS2)cc1)S(=O)(=O)c1ccc(F)cc1,6.36% (inactive)
8,Cc1nn(C)cc1N1C(=O)c2cccc3c(N)ccc(c23)C1=O,40.2% (active)
9,O=C(/C=C/c1c(Cl)cccc1Cl)NCc1ccccc1,0.05% (inactive)
10,Fc1ccccc1COc1ccccc1CNCc1ccncc1,4.4% (inactive)
11,CC(=O)c1ccc(NC(=O)C(C)NCc2ccc(Cl)cc2)cc1 (stereo unspecified),0.45% (inactive)
12,CSc1sc(C)cc1C1C(C#N)=C(N)N(c2cccnc2)C2=C1C(=O)CCC2 (stereo unspecified),0.25% (inactive)
13,CC(C)(C)C1CCC(=O)N2CCC[C@]2(c2ccccc2)C1 (stereo partly specified),-0.26% (inactive)
14,O=C(NCc1cn2ccsc2n1)Nc1cccc(Cl)c1,0.23% (inactive)
15,CCc1ccccc1NC(=O)Cc1cn(C)c2ccccc12,8.41% (inactive)
16,CC(=O)Oc1ccc(-c2cccc(C(=O)N3CCCCC3)c2)cc1,2.44% (inactive)
17,Cc1cc2nc3c(=O)n(Cc4ccccc4)c(=O)[nH]c3nc2cc1N,47.3% (active)
18,CC(C)(c1ccccc1)c1ccc(OCCN)cc1,16.5% (active)
19,CCN1C(=O)C(=O)N(CC(=O)Nc2cc(C)ccc2C)C1=O,0.48% (inactive)
20,CC(C)N(Cc1ccccc1)C(=S)Nc1ccc(OC(F)F)cc1,3.54% (inactive)
21,CCc1cc2c(N3CCN(c4nnc(CC)s4)CC3)ncnc2s1,3.43% (inactive)
22,COc1ccc(S(=O)(=O)NNC(=O)Nc2ccc(C)cc2)c(OC)c1,0.08% (inactive)
23,O=C(CN(CC1CCCO1)C(=O)CNS(=O)(=O)c1ccc(F)cc1)NCc1ccco1 (stereo unspecified),1.1% (inactive)
24,COc1ccc2c(c1)CCC/C2=N\OC(=O)c1ccccc1F,1.78% (inactive)

row,Compound,activation
1,N#CC1(Nc2ccc(-c3ccc(Cl)cc3)cc2)CCCC1,0.41% (inactive)
2,O=C1NC[C@H](CCCCN2C[C@H](Cc3ccc(O)cc3)N(CCc3ccccc3)C(=O)C2=O)N(CCc2ccccc2)C1=O,0.62% (inactive)
3,Cc1cccc(C(=O)OCC(=O)Nc2sccc2C(N)=O)c1C,-0.07% (inactive)
4,O=C(Nc1cc(Cl)ccc1N1CCOCC1)c1ccc(N2CCCC2=O)cc1,1.09% (inactive)
5,COc1cc(/C=C/C(=O)O)cc(S(=O)(=O)Nc2ccccc2C(=O)NCCc2ccccc2)c1OC,-0.11% (inactive)
6,O=C(NCc1ccc2c(c1)OCO2)C(=O)NCC1OCCN1S(=O)(=O)c1ccc(F)cc1 (stereo unspecified),1.05% (inactive)
7,Cc1ccc(S(=O)(=O)n2cccc2CO)cc1,-0.4% (inactive)
8,NC(=O)C1=C[C@H](c2csc3ccccc23)C[C@H](OCc2ccc(CO)cc2)O1,15.6% (active)
9,CCOC(=O)N(Cc1ccccc1)C1CC1,0.45% (inactive)
10,CC(C)CCN1C(=O)c2ccc(C(=O)Nc3cccc(S(N)(=O)=O)c3)cc2C1=O,1.4% (inactive)
11,Cc1cc(C)c(/C=C2\C(=O)Nc3ccccc32)[nH]1,24.4% (active)
12,COc1cc(NC(=O)Nc2ccc(C)cc2)cc([N+](=O)[O-])c1,15.6% (active)
13,Cc1ccc(C(=O)N/C(=C/c2ccco2)C(=O)NCCc2c[nH]c3ccccc23)cc1C,1.71% (inactive)
14,CC(C)(c1ccccc1)c1ccc(OCCN2CCCC2)cc1,1.86% (inactive)
15,CCOC(=O)C1CCN(CCC(=O)Nc2cccc(C)c2)CC1,6.98% (inactive)
16,CC(=O)Nc1ccc(S(=O)(=O)Oc2ccc(/C=N/N=C3/NC(=O)C(CC(=O)O)S3)cc2)cc1 (stereo unspecified),0.03% (inactive)
17,O=C(Nc1ccc2ccccc2c1)Nc1ccc2snnc2c1,14% (inactive)
18,N#CC1(NC(=O)COC(=O)CCN=C2NS(=O)(=O)c3ccccc32)CCCCC1,1.21% (inactive)
19,O=C1CCC(=O)N(O)CCCCCNC(=O)CCC(=O)N(O)CCCCCNC(=O)CCC(=O)N(O)CCCCCN1,-0.15% (inactive)
20,COCCN(C(=O)CCC(=O)Nc1nccs1)C(C(=O)NCCC(C)C)c1ccc(F)cc1 (stereo unspecified),0.22% (inactive)
21,COC(=O)c1nc2n(n1)C(c1ccc([N+](=O)[O-])cc1)C(C(=O)Nc1ccc(Cl)cc1)=C(C)N2 (stereo unspecified),0.7% (inactive)
22,COCc1c(N)c(C)nc(Cl)c1C#N,16.9% (active)
23,CCOc1ccc(NS(=O)(=O)c2ccc(C(=O)NC3CCN(Cc4ccccc4)CC3)cc2)cc1,15.3% (active)
24,Nc1cc(=O)n(Cc2ccccc2)c(=O)n1Cc1ccccc1,0.11% (inactive)

row,Compound,activation
1,Cc1ccc(C)c(CN2CCC(CNC(=O)Nc3ccc(C)c(F)c3)CC2)c1,2.18% (inactive)
2,O=C(Nc1ccc2ccccc2c1)/C(=C\c1ccc2c(c1)OCO2)NC(=O)c1ccco1,1.3% (inactive)
3,COc1ccc(-n2ncc3c2CC(C)(C)CC3NC(=O)CCc2c(C)nn(C)c2C)cc1 (stereo unspecified),2.09% (inactive)
4,CCc1ccccc1NC(=O)CN(C)S(=O)(=O)c1ccc2c(c1)c(=O)n(C)c(=O)n2C,1.14% (inactive)
5,CC(OC(=O)CN1C(=O)C2CCCCC2C1=O)C(=O)Nc1ncc(Cl)cc1Cl (stereo unspecified),0.87% (inactive)
6,Cc1cccc(C)c1NC(=S)N(Cc1cccnc1)Cc1ccccc1Cl,19.6% (active)
7,CC(C)(C)NC(=O)CN1CCC(NC(=O)C23CC4CC(CC(C4)C2)C3)CC1,0.73% (inactive)
8,Nc1c(C(=O)c2cccs2)sc2nsc(SCCN3CCCCC3)c12,69.8% (active)
9,C=CCNC(=O)/C=C/c1ccc(C(C)C)cc1,-0.17% (inactive)
10,Cc1onc(-c2ccccc2)c1C(=O)NNC(=S)NC(=O)c1ccc(F)cc1,28.7% (active)
11,CCn1c(SCC(=O)Nc2ccccc2F)nc2c(c1=O)SC(C)C2 (stereo unspecified),3.19% (inactive)
12,COc1cc(OC)c(-n2cc(-c3ccc(Cl)cc3)[nH]c2=O)cc1Cl,25.2% (active)
13,CC1CCCCC12NC(=O)N(CC(=O)OCc1c(F)cccc1Cl)C2=O (stereo unspecified),21.8% (active)
14,CC(C)S(=O)(=O)c1csc(NC(=O)Nc2ccc(Cl)cc2)c1Cl,16% (active)
15,COc1ccc(CCNC(=O)C(=O)NCC2CCNCC2)cc1OC,1.91% (inactive)
16,O=C(Cc1ccc(Cl)cc1)NC(=S)Nc1ccccc1O,29.2% (active)
17,CC(=O)c1c(C)[nH]c(C(=O)COC(=O)CCOc2ccc(C)cc2)c1C,7.01% (inactive)
18,CCC(C(=O)Nc1ccc(C(C)C)cc1)c1ccccc1 (stereo unspecified),21.5% (active)
19,C=CCn1c(SCC(N)=O)nnc1-c1cc2c(s1)CCC(CC)C2 (stereo unspecified),0.17% (inactive)
20,CN(c1ccccc1)S(=O)(=O)c1ccc(NC(=O)COc2ccccc2)cc1,7.3% (inactive)
21,COc1ccc(N(CCC#N)S(=O)(=O)c2ccc(Cl)cc2)cc1,1.81% (inactive)
22,Cc1ccc(Cc2cncc(O)c2)cc1S(=O)(=O)O,0.27% (inactive)
23,CN(CCO)C(=O)c1nc[nH]c1C(=O)N(C)Cc1ccccc1,0.53% (inactive)
24,COc1ccc(-c2ccc3c(c2)C2CC3CCN2CCC#N)cc1 (stereo unspecified),4.03% (inactive)

row,Compound,activation
1,CC(=O)c1ccc(NC(=O)CSC(=S)N2CCCC2)cc1,1.41% (inactive)
2,CCOc1ccccc1NC(=S)NC(=O)CCc1ccccc1,-0.34% (inactive)
3,Cc1ccc(NS(=O)(=O)c2cn(C)c(=O)n(C)c2=O)c(C)c1,0.05% (inactive)
4,COC(=O)[C@]12CCCCC=C1N(CCC1=CCCCC1)C(=O)[C@H](CC(=O)N1CCSCC1)C2,2.39% (inactive)
5,COc1ccc(OC)c(S(=O)(=O)Nc2ccccc2F)c1,0.21% (inactive)
6,CC(=O)Nc1c(-c2ccc(C)cc2)nc2ccc(Cl)cn12,-0.07% (inactive)
7,O=C(Oc1ccc2c(c1)CCC2)N1CCOCC1,1.59% (inactive)
8,COc1ccc(CNC(=O)COC(=O)c2ccc(C)c(S(=O)(=O)N3CCOCC3)c2)cc1OC,3.58% (inactive)
9,Cc1cccc(C2c3[nH]c4ccccc4c3CCN2C(=O)c2cc(-c3cccn3C)n[nH]2)n1 (stereo unspecified),0.16% (inactive)
10,O=C(O)/C=C/c1ccc(S(=O)(=O)N2CCCCCC2)cc1,-0.04% (inactive)
11,CC(C)CNC(=S)NNC(=O)c1ccccc1OC(F)F,0.18% (inactive)
12,O=C(COC(=O)c1ccc(F)cc1)NCC1COc2ccccc2O1 (stereo unspecified),1.54% (inactive)
13,CC(=O)Oc1ccc(Cn2c(C)c(C(=O)NCc3ccc(C#N)cc3)sc2=O)cc1,31.7% (active)
14,COCCN1C(=O)C(=O)/C(=C(/O)c2ccc(S(=O)(=O)N3CCOCC3)cc2)C1c1ccc(OC)c(OC)c1 (stereo unspecified),1.09% (inactive)
15,Cc1cc(CN(C)C(=O)c2cc(COc3ccc(C)c(C)c3)on2)n[nH]1,1.86% (inactive)
16,CN(C)c1ccc(/C=N/NC(=O)c2ccc(Cn3cc(Br)cn3)o2)cc1,0.99% (inactive)
17,O=C(/C=C/c1ccc(F)cc1)NC(=S)NNC(=O)c1cccnc1,1.3% (inactive)
18,O=C(CCCOc1ccccc1)Nc1cccc(C(=O)O)c1,0.45% (inactive)
19,Cc1cc(=O)n2nc(N3CCCC(C(=O)NCc4ccc(Cl)cc4)C3)sc2n1 (stereo unspecified),0.13% (inactive)
20,Cc1ccc(NC(=O)C(C)c2cccc(C(=O)c3ccccc3)c2)cc1 (stereo unspecified),3.5% (inactive)
21,CC(C)(O)C#Cc1ccc(CNC[C@H]2O[C@@H](n3cnc4c(=O)[nH]c(N)nc43)[C@H](O)[C@@H]2O)s1,0.21% (inactive)
22,O=C(NNC(=O)c1csc(-c2cccnc2)n1)Nc1ccc(Cl)cc1,0.53% (inactive)
23,CC(Oc1ccc2ccccc2c1)C(=O)NNC(=S)NC(=O)c1ccco1 (stereo unspecified),33.6% (active)
24,COC(=O)c1c(C)c(C)nc(N)c1C#N,0.12% (inactive)
